Data reported in PubChem BioAssay AID493194 (Broad Institute, 2011).
Entries with a potency or affinity are not part of this list. Results filed as inconclusive are left out. Activity calls are given as the source filed them.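 The calls were made as follows: active = a valid curve of falling signal whose half-effect concentration is at most ten times the top tested dose; inconclusive = flat curve at 30 to 70% inhibition, or poor fit; inactive = signal rise, flat within 30%, or potency beyond limit.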

target: Scavenger receptor class B member 1 (Mus musculus) (UniProt Q61009); assay: inhibitors of SR-BI mediated HDL lipid uptake, dose response, ldlA[mSR-BI] cells, fluorescence, cherry pick (AID 493194); details: CHO ldlA[mSR-BI] DiI-HDL uptake fluorescence, 3 h; series mostly up to 35 µM; activity change, negative = inhibition: at the top concentration;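 also: CHO cells lacking LDL receptor and overexpressing mouse SR-BI; cellular uptake of fluorescently labeled HDL measured as cell fluorescence; 0% = median of neutral control wells and -100% = median of positive control wells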
Sequence (Q61009 whole entry, looked up): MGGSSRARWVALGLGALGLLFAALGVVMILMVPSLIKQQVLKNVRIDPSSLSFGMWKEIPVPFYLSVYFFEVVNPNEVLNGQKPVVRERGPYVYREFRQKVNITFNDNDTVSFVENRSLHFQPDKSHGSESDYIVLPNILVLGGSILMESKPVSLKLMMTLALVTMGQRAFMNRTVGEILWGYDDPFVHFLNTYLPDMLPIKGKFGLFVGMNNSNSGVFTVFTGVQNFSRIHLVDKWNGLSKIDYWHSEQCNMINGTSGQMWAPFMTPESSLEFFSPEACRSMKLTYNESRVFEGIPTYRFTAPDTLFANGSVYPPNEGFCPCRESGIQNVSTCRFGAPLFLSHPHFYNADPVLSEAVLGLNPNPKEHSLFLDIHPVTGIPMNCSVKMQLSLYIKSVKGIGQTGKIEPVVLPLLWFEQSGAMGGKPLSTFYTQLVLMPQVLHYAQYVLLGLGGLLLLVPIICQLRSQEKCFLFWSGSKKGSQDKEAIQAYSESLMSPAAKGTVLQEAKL

Row | SMILES | activity change, negative = inhibition
1 | O=S1(=O)N(CCN2CC=C(c3c[nH]c4cc(F)ccc34)CC2)c2cccc3c2N1CCC3 | 0.978% (inactive)
2 | CCCCCCn1c(=O)c(C(=O)Nc2cnccn2)c(O)c2ccccc21 | 64.8% (inactive)
3 | CNC1(c2ccc(F)cc2)CCCCC1 | 6.55% (inactive)
4 | COc1ccc(NC(=O)C2C3CCC(O3)C2C(=O)O)c(OC)c1 (configuration not stated) | 37.1% (inactive)
5 | CC(C)(C)c1ccc(S(=O)(=O)N2CC3CC(C2)c2cccc(=O)n2C3)cc1 (configuration not stated) | -4.36% (inactive)
6 | O=C(Nc1ccccc1F)OC1CN2CCC1CC2 (configuration not stated) | 31% (inactive)
7 | O=c1cccc2n1CC1CC2CN(S(=O)(=O)c2cc(Cl)ccc2Cl)C1 (configuration not stated) | 8.09% (inactive)
